Results taken from PubChem BioAssay (NCATS).
“And” between values parts separate entries of the source, which are not always exact repeats. Equal values may be shown once. Results filed as inconclusive are left out. The source made the active and inactive calls. Unless noted, calls come from the whole dose curve; as a rule, active = well fitted inhibition curve with a large enough effect; inconclusive = small, poorly fitted or top-dose-only effect; inactive = no such curve, though single readings can be large or run the other way. Non-standard residues stand in square brackets, D forms with d. Residues, ends and D or L forms follow the SMILES beside them. *: point of attachment. Sta = CC(C)C[C@H](N)[C@@H](O)CC(=O)O; Isovaleryl = CC(C)CC(=O)*

Assays:
[1] = qHTS profiling of the MIPE4 collection as inhibitors of Plasmodium falciparum (DD2) proliferation (AID 743345; call rule not given here); settings: P. falciparum Dd2 in erythrocytes, SYBR Green DNA, 72 h; at 28.5 µM (top of the series) unless noted
Method in brief: (§1)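 Parasite DNA was quantified by SYBR Green I fluorescence (ex 485, em 535 nm) after overnight lysis in saponin/Triton buffer at room temperature. Cultures at 0.3% parasitemia and 2.5% hematocrit were first exposed to compound for 72 h at 37 C; signals were normalised to artemisinin (0.29 uM) and vehicle wells.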

[2] = qHTS profiling of the MIPE4 collection as inhibitors of Plasmodium falciparum (DD2) proliferation (Rep 2) (AID 743346; call rule not given here); settings: P. falciparum Dd2 in erythrocytes, SYBR Green DNA, 72 h; at 28.5 µM (top of the series) unless noted
Method in brief: as §1

[3] = qHTS profiling of the MIPE4 collection as inhibitors of Plasmodium falciparum (HB3) proliferation (AID 743347; call rule not given here;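 note: plate controls were DMSO vehicle wells for no effect and artemisinin wells for full effect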); settings: P. falciparum HB3 in erythrocytes, SYBR Green DNA, 72 h; at 28.5 µM (top of the series) unless noted
Method in brief: as §1

[4] = High-throughput drug toxicity screening in the BPDCN cell line Gen2.2 (AID 1224824; call rule not given here;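 note: cells exposed to compounds for 48 h before reading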); settings: Gen2.2 BPDCN cells; at 45.8 µM (top of the series) unless noted
Method in brief: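 Readout is ATP luminescence from Gen2.2 cells after two days of drug exposure in serum-containing medium at 37 °C. Values express percent activity, with vehicle defining full signal and 9.2 uM bortezomib defining zero.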

[5] = High-throughput drug toxicity screening in the BPDCN cell line Cal-1 (AID 1224825; call rule not given here); settings: Cal-1 BPDCN cell viability, qHTS; at 45.8 µM (top of the series) unless noted
Method in brief: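 CellTiter-Glo luminescence after 48 h compound exposure; percent activity scaled with DMSO as 100% and bortezomib (9.2 uM final) as 0%. Cal-1 cells seeded at 500/well in RPMI, 10% FBS, no phenol red.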

[6] = qHTS assay for measurement of the activity of small molecule inhibitors on Zika virus induced Caspase-3 activity in human iPSC derived neural progenitor cells (hNPCs) (AID 1224857); note: nearly all actives have a fitted effect of over 65% in size; note: potency is the fitted concentration of half-maximal effect
Method in brief: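 Percent inhibition of virus-induced caspase-3/7 luminescence (Caspase-Glo), scaled between uninfected cells and Zika-infected cells. hNPCs received compound 1 hr before ZIKV at 2 FFU/cell, with 6 hours infection at 37 C.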

[7] = qHTS assay for measurement of the activity of small molecule inhibitors on Zika virus induced Caspase-3 activity in human astrocytoma cells (AID 1224859); note: potency is the fitted concentration of half-maximal effect
Method in brief: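 Luminescent caspase-3/7 read-out (30 min reagent, room temperature) in human SNB-19 cells infected 6 h with ZIKV (2 FFU/cell) after 1 h compound pre-incubation; Data were normalised to uninfected and infected wells.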

[8] = qHTS Screen of the MIPE 4.0 Collection Against Ewings Sarcoma (RDES) (AID 1259252); note: nearly all actives have a fitted effect of over 35% in size; note: potency is the fitted concentration of half-maximal effect
Method in brief: (§2)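 Dose series incubated 48 h with cells in RPMI plus 5% FBS, glutamine and penicillin/streptomycin; cell viability then quantified via CellTiter-Glo.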

[9] = qHTS Screen of the MIPE 4.0 Collection Against Ewings Sarcoma (TC71) (AID 1259253); note: nearly all actives have a fitted effect of over 40% in size; note: potency is the fitted concentration of half-maximal effect
Method in brief: as §2

[10] = qHTS Screen of the MIPE 4.0 Collection Against Ewings Sarcoma (EW8) (AID 1259255); note: nearly all actives have a fitted effect of over 35% in size; note: potency is the fitted concentration of half-maximal effect;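 for viability: 100% = DMSO-treated cells and 0% = medium-only wells without cells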
Method in brief: as §2

CC(C)[N+]1(C)[C@@H]2CC[C@H]1CC(OC(=O)C(CO)c1ccccc1)C2 (some centres undefined)
parasite growth remaining, % of DMSO control (lower = more inhibition) [1]: 89.9%
parasite growth, % of control (lower = inhibition) [2]: 77.3%
growth, % of control [3]: 75%
cell viability, % of control (lower = more cytotoxic) [4]: 31.9%
viability (% of control) [5]: 31.8%
Potency [6]: inactive
Potency [7]: inactive
Potency [8]: inactive
Potency [9]: inactive
Potency [10]: inactive

CCN(CC)CCOc1ccc(Nc2ncc3cc(-c4c(Cl)cccc4Cl)c(=O)n(C)c3n2)cc1
parasite growth remaining, % of DMSO control (lower = more inhibition) [1]: 8.57%
growth, % of control [3]: 4.26%
cell viability, % of control (lower = more cytotoxic) [4]: 4.53%
viability (% of control) [5]: 2.59%
Potency [6]: inactive
Potency [7]: inactive
Potency [8]: 1.87 µM (active)
Potency [9]: 3.32 µM (active)
Potency [10]: 0.235 µM (active)

CN(C)C(=O)[C@H](O)[C@H](Cc1ccccc1)NC(=O)c1cc2cc(Cl)ccc2[nH]1
parasite growth remaining, % of DMSO control (lower = more inhibition) [1]: 54.1%
parasite growth, % of control (lower = inhibition) [2]: 13.9%
growth, % of control [3]: 2.28%
cell viability, % of control (lower = more cytotoxic) [4]: 238%
viability (% of control) [5]: 43.4%
Potency [6]: inactive
Potency [7]: inactive
Potency [8]: 18.7 µM (active)
Potency [9]: 16.6 µM (active)

CN(C)c1ccc2nc3ccc(=[N+](C)C)cc-3sc2c1
parasite growth remaining, % of DMSO control (lower = more inhibition) [1]: 16.9% and 18.5%
parasite growth, % of control (lower = inhibition) [2]: 6.81% and 13.3%
growth, % of control [3]: 43.4% and 10.1%
cell viability, % of control (lower = more cytotoxic) [4]: 10.9%
viability (% of control) [5]: 8.34%
Potency [6]: inactive
Potency [7]: inactive
Potency [8]: 2.35 µM (active)
Potency [9]: 3.72 µM (active)
Potency [10]: 4.69 µM (active)

c1cnc2cc3c(cc2n1)C1CNCC3C1
parasite growth remaining, % of DMSO control (lower = more inhibition) [1]: 96.8%
parasite growth, % of control (lower = inhibition) [2]: 52.2%
growth, % of control [3]: 68.4%
cell viability, % of control (lower = more cytotoxic) [4]: 95.8%
viability (% of control) [5]: 97.2%
Potency [6]: inactive
Potency [7]: inactive
Potency [8]: inactive
Potency [9]: inactive
Potency [10]: inactive

CC1=C(C)C(=O)C(C(CCCCCC(=O)O)c2ccccc2)=C(C)C1=O (centres undefined)
parasite growth remaining, % of DMSO control (lower = more inhibition) [1]: 87.9%
parasite growth, % of control (lower = inhibition) [2]: 46%
growth, % of control [3]: 74.4%
cell viability, % of control (lower = more cytotoxic) [4]: 195%
viability (% of control) [5]: 115%
Potency [6]: inactive
Potency [7]: inactive
Potency [8]: inactive
Potency [9]: inactive

COc1cc(Nc2c(C#N)cnc3cc(OCCCN4CCN(C)CC4)c(OC)cc23)c(Cl)cc1Cl
parasite growth remaining, % of DMSO control (lower = more inhibition) [1]: 10.9%
parasite growth, % of control (lower = inhibition) [2]: 14.7%
growth, % of control [3]: 3.88%
cell viability, % of control (lower = more cytotoxic) [4]: 5%
viability (% of control) [5]: 3.18%
Potency [6]: inactive
Potency [7]: inactive
Potency [8]: 3.32 µM (active)
Potency [9]: 18.7 µM (active)

O=c1cc(N2CCOCC2)oc2c(-c3ccccc3)cccc12
parasite growth remaining, % of DMSO control (lower = more inhibition) [1]: 96%
parasite growth, % of control (lower = inhibition) [2]: 78.4%
growth, % of control [3]: 36.7%
cell viability, % of control (lower = more cytotoxic) [4]: 13.3%
viability (% of control) [5]: 36.2%
Potency [6]: inactive
Potency [7]: inactive
Potency [8]: 13.2 µM (active)
Potency [9]: 18.7 µM (active)

Cc1c(OCC(F)(F)F)ccnc1CS(=O)c1nc2ccccc2[nH]1 (centres undefined)
cell viability, % of control (lower = more cytotoxic) [4]: 595%
viability (% of control) [5]: 100%
Potency [6]: inactive
Potency [7]: inactive

CCC(C)(Oc1ccc(C2(c3ccc(OC(C)(CC)C(=O)O)cc3)CCCCC2)cc1)C(=O)O (centres undefined)
parasite growth remaining, % of DMSO control (lower = more inhibition) [1]: 98.3%
parasite growth, % of control (lower = inhibition) [2]: 73.7%
growth, % of control [3]: 107%
cell viability, % of control (lower = more cytotoxic) [4]: 148%
viability (% of control) [5]: 136%
Potency [6]: inactive
Potency [7]: inactive
Potency [8]: inactive
Potency [9]: inactive
Potency [10]: inactive

CCOC(=O)C1=C[C@@H](OC(CC)CC)[C@H](NC(C)=O)[C@@H](N)C1
cell viability, % of control (lower = more cytotoxic) [4]: 152%
viability (% of control) [5]: 106%
Potency [6]: inactive
Potency [7]: inactive
Potency [8]: inactive
Potency [9]: inactive
Potency [10]: inactive

CC1(C)CCC(C)(C)c2cc(NC(=O)c3ccc(C(=O)O)cc3)ccc21
parasite growth remaining, % of DMSO control (lower = more inhibition) [1]: 86.1%
parasite growth, % of control (lower = inhibition) [2]: 27%
growth, % of control [3]: 49.3%
cell viability, % of control (lower = more cytotoxic) [4]: 73.5%
viability (% of control) [5]: 66%
Potency [6]: inactive
Potency [7]: inactive
Potency [8]: 23.5 µM (active)
Potency [9]: 18.7 µM (active)

C[C@H](Cn1cnc2c(N)ncnc21)OCP(=O)(O)O
parasite growth remaining, % of DMSO control (lower = more inhibition) [1]: 112%
parasite growth, % of control (lower = inhibition) [2]: 107%
growth, % of control [3]: 612%
cell viability, % of control (lower = more cytotoxic) [4]: 168%
viability (% of control) [5]: 130%
Potency [6]: inactive
Potency [7]: inactive
Potency [8]: inactive
Potency [9]: inactive
Potency [10]: inactive

COCCCOc1ccnc(CS(=O)c2nc3ccccc3[nH]2)c1C (centres undefined)
cell viability, % of control (lower = more cytotoxic) [4]: 139%
viability (% of control) [5]: 104%
Potency [6]: inactive
Potency [7]: inactive
Potency [8]: inactive

O=c1c(O)c(-c2cc(O)c(O)c(O)c2)oc2cc(O)cc(O)c12
parasite growth remaining, % of DMSO control (lower = more inhibition) [1]: 85.3%
parasite growth, % of control (lower = inhibition) [2]: 111%
growth, % of control [3]: 106%
cell viability, % of control (lower = more cytotoxic) [4]: 54.4%
viability (% of control) [5]: 111%
Potency [6]: inactive
Potency [7]: inactive
Potency [8]: 16.6 µM (active)
Potency [9]: inactive

CC(C)CC(=O)N[C@H](C(=O)N[C@H](C(=O)N[C@@H](CC(C)C)[C@@H](O)CC(=O)N[C@@H](C)C(=O)N[C@@H](CC(C)C)[C@@H](O)CC(=O)O)C(C)C)C(C)C (Isovaleryl-VV[Sta]A[Sta]-OH)
parasite growth remaining, % of DMSO control (lower = more inhibition) [1]: 99.1%
parasite growth, % of control (lower = inhibition) [2]: 58.8%
growth, % of control [3]: 64.1%
cell viability, % of control (lower = more cytotoxic) [4]: 72.5%
viability (% of control) [5]: 39.4%
Potency [6]: inactive
Potency [7]: inactive
Potency [8]: inactive
Potency [9]: inactive
Potency [10]: inactive

CC1=C(C(=O)O)N2C(=O)[C@@H](NC(=O)[C@H](N)C3=CCC=CC3)[C@H]2SC1
parasite growth remaining, % of DMSO control (lower = more inhibition) [1]: 87.3%
parasite growth, % of control (lower = inhibition) [2]: 74.3%
growth, % of control [3]: 51.2%
cell viability, % of control (lower = more cytotoxic) [4]: 145%
viability (% of control) [5]: 99.4%
Potency [6]: inactive
Potency [7]: inactive
Potency [8]: inactive
Potency [9]: inactive

Nc1nc(N)c(N=O)c(OCC2CCCCC2)n1
parasite growth remaining, % of DMSO control (lower = more inhibition) [1]: 79.9%
growth, % of control [3]: 36.5%
cell viability, % of control (lower = more cytotoxic) [4]: 18.1%
viability (% of control) [5]: 15.6%
Potency [6]: inactive
Potency [7]: inactive
Potency [8]: 14.8 µM (active)
Potency [9]: 16.6 µM (active)
Potency [10]: 18.7 µM (active)

COc1cc2c(cc1OC)C1CC(=O)C(CC(C)C)CN1CC2 (centres undefined)
parasite growth remaining, % of DMSO control (lower = more inhibition) [1]: 7.77%
parasite growth, % of control (lower = inhibition) [2]: 77.8%
growth, % of control [3]: 67.9%
cell viability, % of control (lower = more cytotoxic) [4]: 141%
viability (% of control) [5]: 100%
Potency [6]: inactive
Potency [7]: inactive
Potency [8]: inactive
Potency [9]: inactive
Potency [10]: inactive

CCCS(=O)c1ccc2nc(NC(=O)OC)[nH]c2c1 (centres undefined)
cell viability, % of control (lower = more cytotoxic) [4]: 32.3%
viability (% of control) [5]: 13.7%
Potency [6]: 10 µM (active) and 16.6 µM (active)
Potency [7]: 20.9 µM (active)
Potency [8]: 20.9 µM (active)
Potency [9]: 23.5 µM (active)
Potency [10]: 20.9 µM (active)

CCCCC(CC)COC(=O)C(C#N)=C(c1ccccc1)c1ccccc1 (centres undefined)
parasite growth remaining, % of DMSO control (lower = more inhibition) [1]: 18.3%
parasite growth, % of control (lower = inhibition) [2]: 11.9%
growth, % of control [3]: 7.29%
cell viability, % of control (lower = more cytotoxic) [4]: 157%
viability (% of control) [5]: 112%
Potency [6]: inactive
Potency [7]: inactive
Potency [8]: inactive
Potency [9]: inactive
Potency [10]: inactive
